The text below walks through data of PubChem BioAssay (Tox21).

Unmarked numbers belong to inactive results. Inconclusive results are not listed. The source made the active and inactive calls. Unless noted, calls come from the whole dose curve; as a rule, active = well fitted curve in the direction sought with a large enough effect in the repeat runs; inconclusive = weak or mixed curves; inactive = flat fitted curve, though single readings scatter.

Assay [1] is described as follows: qHTS assay to test for compound auto fluorescence at 535 nm (green) in HEK293 cells (AID 720680). For orientation: Quantitative high-throughput screening tests each substance at several concentrations.
Assay [2] can be described thus: qHTS assay to test for compound auto fluorescence at 460 nm (blue) in HEK293 cell free culture (AID 720681). An outline of the steps: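 Test compounds were pinned into cell-free culture medium (DMEM with 10% FBS) and fluorescence was read directly at Ex/Em 405/460 nm. Signals were expressed as fluorescence equivalents of triamterene, with DMSO vehicle as control.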

Assay [3] is described as follows: qHTS assay to test for compound auto fluorescence at 535 nm (green) in HEK293 cell free culture (AID 720682). The method, boiled down:
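Each library compound, or DMSO control, is added by pintool to medium alone, comprising DMEM and 10% FBS. Emission at 535 nm following 485 nm excitation is quantified against fluorescein.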

Assay [4] in a line: qHTS assay to test for compound auto fluorescence at 590 nm (red) in HEK293 cell free culture (AID 720683). The method, boiled down: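 Tox21 10K library compounds were pinned into cell-free DMEM with 10% FBS and fluorescence was read at excitation 540 nm. Activity is expressed as Rose Bengal sodium equivalency.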
The nature of assay [5]: qHTS assay to test for compound auto fluorescence at 590 nm (red) in HepG2 cell free culture (AID 720684). The method, boiled down:
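Readout: intrinsic compound fluorescence at 590 nm emission after 540 nm excitation, scaled to Rose Bengal sodium. Matrix was cell-free MEM with 10% FBS; DMSO vehicle wells served as control.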

A short description of assay [6]: qHTS assay to test for compound auto fluorescence at 460 nm (blue) in HepG2 cell free culture (AID 720685). The method, boiled down: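 Cell-free plates of MEM plus 10% FBS received 23 nL compound or DMSO vehicle; blue-channel (405/460 nm) intensity scored against triamterene as reference fluorophore.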
Assay [7] can be described thus: qHTS assay to test for compound auto fluorescence at 535 nm (green) in HepG2 cell free culture (AID 720686).
Assay [8] can be described thus: qHTS assay to test for compound auto fluorescence at 460 nm (blue) in HepG2 cells (AID 720687). An outline of the steps:
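Cells (2,000/well in MEM with 10% FBS) attached overnight at 37 C, then were exposed to compound or DMSO for 1 hr at 37 C, 5% CO2. Fluorescence read at Ex/Em 405/460 nm, expressed as triamterene-equivalent signal.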

Assay [9] has as its target Glucocorticoid receptor (Homo sapiens) (UniProt P04150). Nature of the assay: qHTS assay to identify small molecule agonists of the glucocorticoid receptor (GR) signaling pathway (AID 720691; active = well fitted activation curve with a large enough effect in the signal ratio in the repeat runs, not every such curve was filed as active; the % refers to the signal ratio). An outline of the steps: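 Agonist-mode qHTS in HeLa cells stably expressing a glucocorticoid-response-element beta-lactamase reporter. Fluorescence intensity read with FRET substrate (2 h, room temperature) after 18 h compound treatment at 37 C.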

The target is the same in assay [10]. Description: qHTS assay to identify small molecule antagonists of the glucocorticoid receptor (GR) signaling pathway (AID 720692; active = well fitted inhibition curve with a large enough effect in the signal ratio in the repeat runs, not every such curve was filed as active; the % refers to the signal ratio; note: potency is the fitted concentration of half-maximal effect). An outline of the steps: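 Inhibition of dexamethasone-driven (5 nM final) beta-lactamase expression was measured in GRE-reporter HeLa cells over 18 h at 37C. Fluorescence was read after 2 h with the B/G FRET substrate at room temperature.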
% is set by controls: 0 for no effect and ±100 for the full control effect.

Chain of Glucocorticoid receptor (Homo sapiens) (P04150 whole entry, looked up): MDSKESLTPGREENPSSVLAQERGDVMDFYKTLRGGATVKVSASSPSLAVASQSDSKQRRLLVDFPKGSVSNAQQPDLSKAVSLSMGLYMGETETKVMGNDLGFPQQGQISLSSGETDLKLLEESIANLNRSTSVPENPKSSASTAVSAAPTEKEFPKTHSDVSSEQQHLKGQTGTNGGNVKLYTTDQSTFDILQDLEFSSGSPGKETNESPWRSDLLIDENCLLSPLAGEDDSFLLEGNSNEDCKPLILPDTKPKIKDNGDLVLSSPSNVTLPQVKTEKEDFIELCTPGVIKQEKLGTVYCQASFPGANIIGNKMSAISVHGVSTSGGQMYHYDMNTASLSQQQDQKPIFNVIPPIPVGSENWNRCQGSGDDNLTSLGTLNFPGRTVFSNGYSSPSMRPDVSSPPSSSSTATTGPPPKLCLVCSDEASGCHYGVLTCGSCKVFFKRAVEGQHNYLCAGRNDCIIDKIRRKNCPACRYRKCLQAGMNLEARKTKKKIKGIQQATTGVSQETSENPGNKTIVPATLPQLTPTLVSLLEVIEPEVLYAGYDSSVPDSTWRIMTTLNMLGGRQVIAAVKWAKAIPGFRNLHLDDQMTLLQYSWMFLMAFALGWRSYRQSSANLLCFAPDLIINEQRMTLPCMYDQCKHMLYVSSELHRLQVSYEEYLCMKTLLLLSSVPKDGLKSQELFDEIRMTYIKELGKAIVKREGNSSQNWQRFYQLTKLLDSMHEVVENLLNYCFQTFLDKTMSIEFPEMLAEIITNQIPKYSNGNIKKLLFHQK

As to `CC(C)CCCCCCOC(=O)CCCCC(=O)OCCCCCCC(C)C`, the call in assay [1], in [3], in assay [4], in assay [5] and in [7] was inactive. Moreover, the Potency entry in assay [2], in assay [6], in assay [8], in assay [9] and in [10] was “inactive” in each case.
On to `C1COCO1`, for which the result in assay [1], in [3], in [4], in assay [5] and in [7] was inactive. Further, the Potency entry in [2], in assay [6], in assay [8], in [9] and in [10] was “inactive” throughout.
As to `CCC1(C)CC(=O)NC1=O` (configuration not stated), the call in [1], in [3], in [4], in assay [5] and in [7] was inactive. Also, the Potency result in [2], in [6], in assay [8], in assay [9] and in assay [10] was “inactive” in each case.
In the case of `OC/C(Br)=C(\Br)CO`, the outcome in assay [1], in [3], in assay [4], in assay [5] and in assay [7] was inactive. The Potency entry in assay [2], in assay [6], in assay [8], in [9] and in [10] was “inactive” each time.
On to `O=C(O)c1snc(Cl)c1Cl`, for which the result in assay [1], in assay [3], in [4], in assay [5] and in assay [7] was inactive. The Potency entry in assay [2], in assay [6], in assay [8] and in assay [9] was “inactive” throughout.
Consider `O=S(=O)(c1ccccc1)c1ccc(Cl)cc1`, for which the outcome in assay [1], in assay [3], in [4], in assay [5] and in assay [7] was inactive. Also, the Potency result in assay [2], in assay [6], in assay [8], in assay [9] and in assay [10] was “inactive” in each case.
As to `OCCSc1ccccc1`, the outcome in assay [1], in [3], in [4], in assay [5] and in assay [7] was inactive. Besides, the Potency entry in [2], in assay [6], in assay [8], in [9] and in assay [10] was “inactive” throughout.
For the molecule `O=C(N/N=C/c1ccc([N+](=O)[O-])o1)c1ccc(O)cc1`, in assay [1], the fluorescence, % of fluorescein is 0.0272% [at 18.6 µM]. In addition, the fluorescence, % of fluorescent control in [2] was -0.307% [at 18.6 µM]; in assay [4], -0.537% [at 18.6 µM]; in [6] it was -0.18% [at 18.6 µM]; in assay [8] it was -0.0309% [at 18.6 µM]. Moreover, in assay [3], the activity change was 0.0091% [at 18.6 µM]. Also, the fluorescence, % of Rose Bengal in assay [5] is -0.154% [at 18.6 µM]. Further, the fluorescence, % of fluorescein control in [7] was -0.0078% [at 18.6 µM]. Also, the Potency entry in [9] and in assay [10] was “inactive” in each case.
Turning to `Cc1nccn1-c1ccc(Sc2cccc(C3(C(N)=O)CCOCC3)c2)cc1`, the call in assay [1], in [3], in assay [4], in assay [5] and in assay [7] was inactive. The Potency entry in assay [2], in assay [6], in assay [8] and in assay [9] was “inactive” each time. Besides, in assay [10], the Potency is 24.5 µM (active).
As to `C=CC(C)(C)CC(=O)OC`, the molecule was classed as inactive in assay [1], in [3], in assay [4], in assay [5] and in assay [7]. The Potency entry in assay [2], in assay [6], in assay [8], in [9] and in [10] was “inactive” throughout.
On to `CC(C)C(=O)O`, for which the molecule was called inactive in assay [1], in assay [3], in [4], in assay [5] and in assay [7]. The Potency entry in assay [2], in [6], in [8], in [9] and in assay [10] was “inactive” throughout.
Take `N#C[C@@H]1C[C@@H]2C[C@@H]2N1C(=O)[C@@H](N)C12CC3CC(CC(O)(C3)C1)C2`: the molecule was called inactive in assay [1], in [3], in assay [4], in assay [5] and in [7]. Also, the Potency entry in assay [2], in assay [6], in assay [8] and in assay [9] was “inactive” each time.
Consider `CC(C)(C)C(=O)C(Oc1ccc(Cl)cc1)n1ccnc1` (configuration not stated), for which the molecule was called inactive in assay [1], in assay [3], in [4] and in assay [5]. Moreover, the Potency entry in [2], in assay [6] and in [8] was “inactive” each time.
As to `CC(=N\O)/C(C)=N/O`, the molecule was classed as inactive in assay [1], in assay [3], in [4] and in assay [5]. Besides, the Potency entry in assay [2], in assay [6] and in assay [8] was “inactive” throughout.
In the case of `O=Cc1c(Cl)cccc1Cl`, the outcome in assay [1], in assay [3], in assay [4], in assay [5] and in assay [7] was inactive. In addition, the Potency result in [2], in assay [6], in [8] and in [10] was “inactive” throughout.
Consider `O=C(NCCCN1CCOCC1)c1ccc(Cl)cc1`, for which the call in [1], in assay [3], in [4], in assay [5] and in [7] was inactive. The Potency entry in assay [2], in assay [6], in assay [8] and in [10] was “inactive” each time.
Regarding `C=CCCCCCCCCCCCCCCCC`, in assay [1], the fluorescence, % of fluorescein is 0.013% [at 3.72 µM]. Also, the fluorescence, % of fluorescent control was -0.189% [at 3.72 µM] in assay [2], -0.0981% [at 3.72 µM] in assay [4], -0.0068% [at 3.72 µM] in assay [6] and 0.0871% [at 3.72 µM] in assay [8]. Also, in assay [3], the activity change was -0.098% [at 3.72 µM]. The fluorescence, % of Rose Bengal in assay [5] was 0.0296% [at 3.72 µM].
With `CC(=O)Oc1ccc(C(=C2CCCCC2)c2ccc(OC(C)=O)cc2)cc1`, the molecule was classed as inactive in assay [1], in assay [3], in [4] and in assay [5]. Besides, the Potency entry in assay [2], in assay [6] and in [8] was “inactive” each time.
Consider `CCCCCCOC(=O)CCCCCCCC(=O)OCCCCCC`, for which the molecule was classed as inactive in assay [1], in assay [3], in assay [4], in assay [5] and in [7]. Besides, the Potency entry in assay [2], in assay [6], in assay [8] and in assay [10] was “inactive” each time.
Consider `CC(=O)Nc1ccc(N)cc1`, for which the result in assay [1], in assay [3], in assay [4], in assay [5] and in assay [7] was inactive. For the same molecule, the Potency result in assay [2], in [6], in [8] and in assay [10] was “inactive” throughout.
Turning to `CC1=CC(=O)CC(C)(C)C1(O)/C=C/C(C)=C\C(=O)O` (configuration not stated), the molecule was classed as inactive in assay [1], in assay [3], in [4], in [5] and in [7]. For the same molecule, the Potency result in [2], in assay [6], in assay [8], in assay [9] and in [10] was “inactive” each time.
